Drawing on PubChem BioAssay (NCATS), this text covers activation and Potency for 39 molecules.

The structures appear in SMILES notation. Values joined by “and” are separate entries in the source; they are usually repeats but may differ in a detail not shown here. Equal values may be shown once. Inconclusive results are not listed. Active and inactive are the calls of the source. Unless noted, calls come from the whole dose curve; as a rule, active = well fitted activation curve with a large enough effect; inconclusive = small, poorly fitted or top-dose-only effect; inactive = no such curve, though single readings can be large or run the other way.
Potency is the fitted concentration of half-maximal effect.

The target in the first assay is Cellular tumor antigen p53 (Homo sapiens) (UniProt P04637). The assay can be described thus: Primary qHTS for small molecule compounds that upregulate eGFP-tagged delta133p53alpha (in N-terminal) cells. (AID 2060322).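 For activation: 0% = DMSO vehicle and 100% = reference activator.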 Note: nearly all actives have a fitted effect of over 75% in size. Particulars: NCI-H358 eGFP-delta133p53alpha fluorescence, 24 h; activation: stronger effect = higher value. In a few lines: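 NCI-H358 cells pre-induced 24 h with 10 ng/ml doxycycline to express N-terminal eGFP-delta133p53alpha, then dosed 24 h at 37C without doxycycline; fixed, Hoechst-stained, GFP intensity by laser scanning cytometry, normalized to DMSO (0%) and 57.5 uM 5-azacytidine (100%).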
Sequence of Cellular tumor antigen p53 (Homo sapiens) (P04637 whole entry, looked up): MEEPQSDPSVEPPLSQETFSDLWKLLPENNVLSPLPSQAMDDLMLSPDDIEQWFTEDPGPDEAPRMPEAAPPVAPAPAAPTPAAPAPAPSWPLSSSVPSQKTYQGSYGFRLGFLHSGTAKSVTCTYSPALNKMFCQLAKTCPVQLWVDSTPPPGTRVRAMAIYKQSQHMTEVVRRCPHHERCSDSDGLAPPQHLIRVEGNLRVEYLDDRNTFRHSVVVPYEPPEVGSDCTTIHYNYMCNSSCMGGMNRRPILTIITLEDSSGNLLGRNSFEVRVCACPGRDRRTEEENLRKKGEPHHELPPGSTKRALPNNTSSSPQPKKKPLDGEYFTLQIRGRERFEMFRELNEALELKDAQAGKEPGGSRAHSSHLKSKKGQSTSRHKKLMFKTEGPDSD
Take `CC(C)(C)c1o[nH]c(=O)c1CC(N)C(=O)O` (stereo unspecified): the activation was -13.9% (inactive). `CO[C@@H]1[C@H](O)[C@@H](O[C@@H]2C[C@H]3CC[C@@H]4C(CC[C@]5(C)[C@@H](C6=CC(=O)OC6)CC[C@]45O)[C@@]3(C)[C@H](O)C2)O[C@H](C)[C@@H]1O` (stereo partly specified): the Potency is 1040 nM (active).

Regarding `CCCCCN(C)CCC(O)(P(=O)(O)O)P(=O)(O)O`, the activation was 3.78% (inactive) and 4.27% (inactive). Take `CCCN(CCC)[C@@H]1CCc2cccc(O)c2C1`: the activation was 20% (inactive). The same measure, in the same setting: to `NC(=O)c1cc(N2CC2)c([N+](=O)[O-])cc1[N+](=O)[O-]` belongs -14.9% (inactive); to `CCCN(CCC)[C@@H]1CCc2ccc3[nH]c(C#N)cc3c2C1`, 19.1% (inactive); to `CN1C2CCC1CC(OC(=O)c1cc(Cl)cc(Cl)c1)C2` (stereo unspecified), -57.3% (inactive). In the case of `Cc1nccc2c1[nH]c1ccccc12`, the activation was -18.9% (inactive). Same read-out and setting: to `COC[C@H]1OC(=O)c2coc3c2[C@@]1(C)C1=C(C3=O)C2CCC(=O)[C@@]2(C)C[C@H]1OC(C)=O` (stereo partly specified) belongs -11.7% (inactive); to `NC(CP(=O)(O)O)C(=O)O` (stereo unspecified), -3.82% (inactive). Take `CC(C)(C)c1cc(C=C(C#N)C#N)cc(C(C)(C)C)c1O`: the activation is 6.66% (inactive).

Consider `C[C@@H]1O[C@@H](O[C@H]2C[C@@H](O)[C@]3(CO)[C@@H]4C(CC[C@]3(O)C2)[C@@]2(O)CC[C@H]([C@@H]3COC(=O)C3)[C@@]2(C)C[C@H]4O)[C@H](O)[C@H](O)[C@H]1O` (stereo partly specified), for which the activation was -50% (inactive). As to `NCC(CP(=O)(O)O)c1ccc(Cl)cc1` (stereo unspecified), the activation was -1.72% (inactive). As for `CC[C@@H](C(N)=O)N1CCCC1=O`, the activation is 0.54% (inactive). Regarding `OCc1cnc[nH]1`, the activation was -9.48% (inactive). In the case of `O=C(O)c1nn(Cc2ccc(Cl)cc2Cl)c2ccccc12`, the activation was 21.3% (inactive) and 19.8% (inactive) and -21.2% (inactive). For `CN(N=O)c1cc(O)ccc1O`, the activation is -33.2% (inactive). As for `CC(=O)[C@H]1CC[C@H]2[C@@H]3CC[C@H]4C[C@H](O)CC[C@]4(C)[C@H]3C(=O)C[C@]12C`, the activation is -36.8% (inactive) and -33% (inactive). Turning to `CC(C)c1cccc(C(C)C)c1O`, the activation is 0.683% (inactive) and -5.08% (inactive) and -18.8% (inactive).

Turning to `Cc1cc([C@@H]2CCCN2C)on1`, the activation was 4.82% (inactive).

Consider `CC(=O)[C@H]1CCC2C3CC[C@H]4C[C@H](O)CC[C@]4(C)C3CC[C@@]21C` (stereo partly specified), for which the activation was -16.4% (inactive). As for `CC(C)(C)NCC(O)c1ccccc1Cl` (stereo unspecified), the activation is 26.8% (inactive) and -4.18% (inactive). On to `CC(O)(CS(=O)(=O)c1ccc(F)cc1)C(=O)Nc1ccc(C#N)c(C(F)(F)F)c1` (stereo unspecified), for which the activation was -7.17% (inactive) and -30.6% (inactive) and 1.43% (inactive).

As to `CCCN1CCc2cccc3c2[C@H]1Cc1ccc(O)c(O)c1-3`, the activation is -13.3% (inactive). The same measure, in the same setting: to `O=c1[nH]c2ccccc2n1CCCN1CCC(n2c(=O)[nH]c3cc(Cl)ccc32)CC1` belongs 22.2% (inactive) and -21.7% (inactive); to `COc1ccc2[nH]cc(CCN)c2c1`, -19.1% (inactive); to `O=c1[nH]oc2c1CCNC2`, -18.6% (inactive) and 14.5% (inactive). With `C=CCN1CC[C@]23CCCCC2[C@H]1Cc1ccc(O)cc13` (stereo partly specified), the activation was -35.3% (inactive). On to `NC(C(=O)O)c1cc(=O)[nH]o1` (stereo unspecified), for which the activation was -10.1% (inactive). The same measure, in the same setting: with `C[N+]1(C)CCOC(O)(c2ccc(-c3ccc(C4(O)C[N+](C)(C)CCO4)cc3)cc2)C1` (stereo unspecified) the figure was 14.5% (inactive). With `O=C(O)CC[N+](=O)[O-]`, the activation was -18.9% (inactive). Consider `CN1CCC[C@@H]1Cc1c[nH]c2ccc(Nc3ncccc3[N+](=O)[O-])cc12`, for which the activation is -40.7% (inactive) and 3.34% (inactive). On the same count and under the same terms, to `CCCCc1ccc(C(=O)O)nc1` belongs 16.6% (inactive); to `CCCN(CCC)C1CCc2cccc(O)c2C1` (stereo unspecified), 29.8% (inactive); to `CN[C@@H]1C[C@@H](c2ccc(Cl)c(Cl)c2)c2ccccc21`, -33.4% (inactive). Still for that read-out and setting: with `CC(C)NP(=O)(NC(C)C)OP(=O)(NC(C)C)NC(C)C` the figure was -39% (inactive); with `CCCn1c(=O)c2[nH]c(C3CCCC3)nc2n(CCCOC(=O)c2ccc(S(=O)(=O)F)cc2)c1=O`, 11.3% (inactive).

As for `COC(=O)[C@@H](N)CCCN=C(N)N[N+](=O)[O-]`, the activation was -9.21% (inactive) and -14.8% (inactive). With `CC(N)[C@H](O)c1ccc(O)c(O)c1` (stereo partly specified), the activation was -12.2% (inactive).

Another assay deals with Aldehyde dehydrogenase, mitochondrial (Homo sapiens) (UniProt P05091). Description: qHTS for Inhibitors of the Aldehyde Dehydrogenase Family (ALDH2) Validation screens (AID 2061302; active = well fitted inhibition curve with a large enough effect; title and protocol of this record describe different tests). Particulars: ALDH inhibition qHTS; series mostly up to 42.6 µM. (In general: In qHTS, concentration-response curves come from the screen itself.)
In the case of `CC(C)(C)c1o[nH]c(=O)c1CC(N)C(=O)O` (stereo unspecified), the Potency entry is “inactive”. Turning to `CCCCCN(C)CCC(O)(P(=O)(O)O)P(=O)(O)O`, the Potency result is “inactive”.

For `CCCN(CCC)[C@@H]1CCc2cccc(O)c2C1`, the Potency result was “inactive”.

On to `NC(=O)c1cc(N2CC2)c([N+](=O)[O-])cc1[N+](=O)[O-]`, for which the Potency result was “inactive”.

Turning to `CN1C2CCC1CC(OC(=O)c1cc(Cl)cc(Cl)c1)C2` (stereo unspecified), the Potency result was “inactive”. As for `Cc1nccc2c1[nH]c1ccccc12`, the Potency result was “inactive”.

On to `COC[C@H]1OC(=O)c2coc3c2[C@@]1(C)C1=C(C3=O)C2CCC(=O)[C@@]2(C)C[C@H]1OC(C)=O` (stereo partly specified), for which the Potency entry is “inactive”.

Consider `NC(CP(=O)(O)O)C(=O)O` (stereo unspecified), for which the Potency result was “inactive”. `CC(C)(C)c1cc(C=C(C#N)C#N)cc(C(C)(C)C)c1O`: the Potency entry is “inactive”. On the same count and under the same terms, to `C[C@@H]1O[C@@H](O[C@H]2C[C@@H](O)[C@]3(CO)[C@@H]4C(CC[C@]3(O)C2)[C@@]2(O)CC[C@H]([C@@H]3COC(=O)C3)[C@@]2(C)C[C@H]4O)[C@H](O)[C@H](O)[C@H]1O` (stereo partly specified) belongs “inactive”; to `NCC(CP(=O)(O)O)c1ccc(Cl)cc1` (stereo unspecified), “inactive”. As for `CC[C@@H](C(N)=O)N1CCCC1=O`, the Potency entry is “inactive”.

On to `OCc1cnc[nH]1`, for which the Potency entry was “inactive”. As to `O=C(O)c1nn(Cc2ccc(Cl)cc2Cl)c2ccccc12`, the Potency result was “inactive”. The same measure, in the same setting: to `CN(N=O)c1cc(O)ccc1O` belongs 794 nM (active); to `CC(=O)[C@H]1CC[C@H]2[C@@H]3CC[C@H]4C[C@H](O)CC[C@]4(C)[C@H]3C(=O)C[C@]12C`, “inactive”; to `CC(C)c1cccc(C(C)C)c1O`, “inactive”. On the same count and under the same terms, to `Cc1cc([C@@H]2CCCN2C)on1` belongs “inactive”; to `CC(=O)[C@H]1CCC2C3CC[C@H]4C[C@H](O)CC[C@]4(C)C3CC[C@@]21C` (stereo partly specified), “inactive”. Same read-out and setting: to `CC(C)(C)NCC(O)c1ccccc1Cl` (stereo unspecified) belongs “inactive”; to `CC(O)(CS(=O)(=O)c1ccc(F)cc1)C(=O)Nc1ccc(C#N)c(C(F)(F)F)c1` (stereo unspecified), “inactive”. Regarding `CCCN1CCc2cccc3c2[C@H]1Cc1ccc(O)c(O)c1-3`, the Potency result was “inactive”. On the same count and under the same terms, to `O=c1[nH]c2ccccc2n1CCCN1CCC(n2c(=O)[nH]c3cc(Cl)ccc32)CC1` belongs “inactive”; to `COc1ccc2[nH]cc(CCN)c2c1`, “inactive”; to `O=c1[nH]oc2c1CCNC2`, “inactive”. For the molecule `C=CCN1CC[C@]23CCCCC2[C@H]1Cc1ccc(O)cc13` (stereo partly specified), the Potency entry was “inactive”. Regarding `NC(C(=O)O)c1cc(=O)[nH]o1` (stereo unspecified), the Potency entry is “inactive”. As for `C[N+]1(C)CCOC(O)(c2ccc(-c3ccc(C4(O)C[N+](C)(C)CCO4)cc3)cc2)C1` (stereo unspecified), the Potency result was “inactive”.

Take `O=C(O)CC[N+](=O)[O-]`: the Potency result was “inactive”. With `CN1CCC[C@@H]1Cc1c[nH]c2ccc(Nc3ncccc3[N+](=O)[O-])cc12`, the Potency entry was “inactive”. Consider `CCCCc1ccc(C(=O)O)nc1`, for which the Potency entry was “inactive”. With `CCCN(CCC)C1CCc2cccc(O)c2C1` (stereo unspecified), the Potency entry is “inactive”. Still for that read-out and setting: with `CN[C@@H]1C[C@@H](c2ccc(Cl)c(Cl)c2)c2ccccc21` the entry was “inactive”; with `CC(C)NP(=O)(NC(C)C)OP(=O)(NC(C)C)NC(C)C`, “inactive”; with `CCCn1c(=O)c2[nH]c(C3CCCC3)nc2n(CCCOC(=O)c2ccc(S(=O)(=O)F)cc2)c1=O`, “inactive”. Consider `COC(=O)[C@@H](N)CCCN=C(N)N[N+](=O)[O-]`, for which the Potency result is “inactive”. As to `CC(N)[C@H](O)c1ccc(O)c(O)c1` (stereo partly specified), the Potency result is “inactive”.
